HP1b chromo inh – blocks HP1-beta chromodomain binding to methylated histone tails. P83916. AlphaScreen HP1-beta / biotin-H3K9me3 peptide binding. Potency, µM (highest dose often 114 µM), for the others: at the highest dose activity change, negative = inhibition, actives largely listed as inhibitors. actives 0.56% (n = 390,000). AID 540317; further: nearly all actives have a fitted effect of over 70% in size
Target sequence (P83916 whole entry, looked up): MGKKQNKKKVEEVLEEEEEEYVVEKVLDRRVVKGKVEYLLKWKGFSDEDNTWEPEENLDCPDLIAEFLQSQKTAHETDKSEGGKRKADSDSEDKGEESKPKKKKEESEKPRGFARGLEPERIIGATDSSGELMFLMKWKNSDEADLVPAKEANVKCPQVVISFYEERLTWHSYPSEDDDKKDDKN
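HP1-beta protein (50 nM final) preincubated 30 min at room temperature with biotinylated H3(1-18)K9me3 peptide (50 nM) in PBS pH 7.4, 0.01% Tween-20, then compound added for 30 min. AlphaScreen streptavidin donor/nickel chelate acceptor beads (10 ug/mL final), 30 min dark, luminescence read.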
ALOX12 inh – blocks human arachidonate 12S-lipoxygenase. purified 12hLO, xylenol orange hydroperoxide absorbance. AID 1671190. actives 1.1% (n = 580,000). Potency, µM (titrated, usually from 108 µM), without a hit: at the highest dose activity change, negative = inhibition, most hits filed as inhibitors; further: on the % scale 0 is the no-effect control and ±100 the full control effect
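Purified human 12hLO at 150 nM in 25 mM Hepes, 0.01% Triton X-100, pH 7.0, preincubated 15 min at room temperature with compound. Reaction started with 40 uM arachidonic acid, 30 min at room temperature. Hydroperoxide measured by Fe-xylenol orange, 573/405 nm absorbance ratio.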
PLK1 PBD inh – PLK1 (human) polo-box domain binding inhibition; P53350; Plk1 PBD binding of FITC phosphopeptide, fluorescence polarization; Potency, µM, without a hit: max response, negative = inhibition, most hits filed as inhibitors; actives 2.8% (n = 360,000); further: series mostly up to about 57 µM; on the % scale 0 is the no-effect control and ±100 the full control effect; nearly all actives have a fitted effect of over 65% in size
G9a inh – blocks human histone lysine methyltransferase G9a; G9a H3K9 monomethylation, AlphaScreen, 2 h; Q96KQ7; AID 504332; actives 8.8% (n = 350,000); Potency, µM (highest dose often 102 µM), for inactives: top-dose activity, negative = inhibition, usual class: inhibitors; further: on the % scale 0 is the no-effect control and ±100 the full control effect; nearly all actives have a fitted effect of over 75% in size
Target sequence (Q96KQ7 913-1193 limits assumed): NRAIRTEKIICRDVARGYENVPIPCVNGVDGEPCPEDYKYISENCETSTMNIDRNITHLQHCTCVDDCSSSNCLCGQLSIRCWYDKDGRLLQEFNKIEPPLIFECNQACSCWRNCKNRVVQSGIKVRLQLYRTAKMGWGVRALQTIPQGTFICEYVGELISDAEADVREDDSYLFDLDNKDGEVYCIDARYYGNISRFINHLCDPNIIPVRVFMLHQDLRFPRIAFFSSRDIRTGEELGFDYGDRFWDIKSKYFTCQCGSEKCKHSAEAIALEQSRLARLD
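Enzyme 20 nM + cpd, 15 min RT; add b-H3K9 pep 500 nM / SAM 20 uM; 2 h RT; anti-H3K9me1 Ab 0.5 ug/mL + SA donor / anti-rabbit acceptor beads 20 ug/mL each, 10 min; AlphaScreen read.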
JMJD2A Tudor inh – JMJD2A Tudor domain (human) inhibition; AlphaScreen JMJD2A-Tudor / H3K4me3 peptide binding; Potency, µM (top dose mostly 114 µM), for the others: top-dose activity change, negative = inhibition, usual class: inhibitors; AID 504339; O75164; actives 4.4% (n = 390,000); further: on the % scale 0 is the no-effect control and ±100 the full control effect; nearly all actives have a fitted effect of over 50% in size
BAZ2B block – inhibitors of human BAZ2B bromodomain | Q9UIF8 | AlphaScreen BAZ2B-H3K14Ac peptide displacement | Potency, µM (highest dose often 114 µM), without a hit: at the highest dose activity change, negative = inhibition, usual class: inhibitors | actives 4.4% (n = 360,000) | AID 504333; further: on the % scale 0 is the no-effect control and ±100 the full control effect; nearly all actives have a fitted effect of over 60% in size
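Compounds, titrated to a top concentration of 110 uM, were incubated 30 min at room temperature with preformed BAZ2B/acetyl-K14 H3 peptide complex (50 nM each). Proximity signal was measured by AlphaScreen after 20 min with beads.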
* marks the source's active call; other numbers are inactive results; ? = inconclusive; . = not tested or not shown; [ ] = dose if it differs, or a comment. Rows were chosen to be rich in hits. Some 9% of all compounds tested hit in one or more screens of this group. The call rests on the fitted dose curve; in most records, active means well fitted curve in the direction sought with a large enough effect; inconclusive means small, poorly fitted or top-dose-only effect, or another doubt; inactive means no such curve, though single readings can be large; an effect the other way counts as inactive or inconclusive. Potency means the concentration at half of the fitted maximal effect.

SMILES	HP1b chromo inh	ALOX12 inh	PLK1 PBD inh	G9a inh	JMJD2A Tudor inh	BAZ2B block
CCOc1ccc(/C=C2/SC(=O)NC2=S)cc1	-29.3%	-8.8%	?	?	?	?
S=C(Nc1ccccc1)N1CCCN1c1ccccc1	57.0%	419.9%	-7.3%	12.0%	-8.6%	1.0%
C=C(C)CC(Nc1ccc(OC)cc1)c1ccco1 (configuration not stated)	37.8%	-2.5%	-2.3%	?	3.1%	50.1µM*
O=C1CCCC(O)=C1Sc1cc(Cl)c(Cl)cc1Cl	57.0%	39.8µM*	?	.	2.3%	.
CCOc1cc(/C=N/N=C2/NC(=O)C(CC(=O)O)S2)ccc1OCc1ccccc1Cl (configuration not stated)	13.6%	0.5%	?	?	?	50.1µM*
CCN(CC)c1ccc(C(=S)N2CCN(c3ccccc3)CC2)cc1	?	0.0%	13.4µM*	11.2µM*	-16.8%[11.4 µM]	10µM*
CCOC(=O)C(O)(NC(=O)c1ccccc1OCC)C(F)(F)F (configuration not stated)	.	37.4%	.	.	.	.
O=c1[nH]c(-c2ccc(Cl)cc2)cs1	-13.4%	-16.0%	-13.4%	-8.8%	-18.9%	.
N#Cc1c(N)c(C(=O)c2ccc(Cl)cc2)n2c1CCC2	39.8%	1.6%	-4.8%	5.8%	-0.4%	1.1%
COc1ccc(C2CC(c3ccc4ccccc4c3)=NN2C(=O)CN2CCC(C(N)=O)CC2)cc1 (configuration not stated)	-17.9%	243.8%	3.0%	?	?	-27.1%
O=C(c1cccc(-n2cccc2)c1)N1CCN(S(=O)(=O)c2ccccc2)CC1	12.6µM*	-22.7%	?	5.0%[2.33 µM]	5.62µM*	8.91µM*
CCOc1cc(-c2nc(C)c(C(C)=O)n2O)ccc1OCC(=O)Nc1ccc(F)cc1	24.7%	-4.3%	-7.3%	50.1µM*	-12.9%	-3.7%
Cc1cc(OCC(=O)OCC(=O)Nc2cccnc2Cl)ccc1Cl	31.9%	1.6%	1.2%	6.2%	-1.4%	?
Cc1cc2nn(-c3cccc4ccccc34)nc2cc1N	19.7%	?	?	3.55µM*	2.4%[57.1 µM]	?
Cc1ccc(S(=O)(=O)N2CCC(C(=O)N(C)C3CCS(=O)(=O)C3)CC2)cc1 (configuration not stated)	?	-23.7%	5.97µM*	16.0%[12.7 µM]	?	7.2%
O=C1CC(c2ccccc2OCc2ccccc2F)c2cn[nH]c2N1 (configuration not stated)	.	9.6%	.	.	.	.
Cc1ccc(NC(=O)Cn2cc(C(F)(F)F)cc(Cl)c2=O)cc1S(=O)(=O)N1CCCCC1	7.4%	4.8%	-2.1%	50.1µM*	-23.6%	3.8%
CCN(CC)CCOC(=O)CCc1cccc2ccccc12	-38.0%	?	-19.3%	7.94µM*	28.2µM*	?
C#CCOCCOCCOCCNc1nc(N2CCN(C(=O)CCCCCCCCCCNC(=O)[C@@H](CCC(=O)O)n3cc(CCCCCN)nn3)CC2)nc(N2CCN(C(=O)CCCCCCCCCCNC(=O)[C@H](CO)n3cc(CCCCCN)nn3)CC2)n1	-12.5%	.	-8.3%	-6.5%[2.33 µM]	?	-37.8%
CCCN(CC(=O)Nc1ccccc1C)C(=O)c1ccc(N2CCCCC2)c([N+](=O)[O-])c1	-14.4%	-25.5%	-0.1%	50.1µM*	?	?
Cc1ccc(S(=O)(=O)Nc2ccc(S(=O)(=O)C3CCCC3)cc2)c(C)c1	.	-13.5%	.	.	.	.
O=C1C(=O)N(CCN2CCOCC2)C(c2cccnc2)/C1=C(/O)c1ccc(Cl)cc1 (configuration not stated)	35.3%	-9.9%	-7.6%	50.1µM*	-14.0%	-20.0%
COc1cccc(C(=O)Nc2cc3c(cc2N2CCOCC2)n(C)c(=O)n3C)c1	79.5%	-4.1%	?	20µM*	-6.9%	?
Cn1nc(C(=O)Nc2nnc(C3CC3)s2)c2ccccc2c1=O	25.6%	-6.2%	-11.7%	1.7%	-22.3%	-14.9%
CC(=O)NNC(=S)NCc1ccccc1	.	47.0%	.	.	.	.
SMILES	HP1b chromo inh	ALOX12 inh	PLK1 PBD inh	G9a inh	JMJD2A Tudor inh	BAZ2B block
O=C(Nc1ccc2c(c1)OCO2)c1cccc2c1C(=O)N(Cc1cccnc1)C2	7.2%	-24.6%	-5.1%	-5.9%[12.7 µM]	?	50.1µM*
CC1CCC(C(=O)NC(Cc2ccccc2)C(=O)O)CC1 (configuration not stated)	.	-0.6%	.	.	.	.
C#CCOCCOCCOCCNc1nc(N2CCN(C(=O)CCCCCCCCCCNC(=O)[C@@H](CCSC)n3cc(CCO)nn3)CC2)nc(N2CCN(C(=O)CCCCCCCCCCNC(=O)[C@H](CO)n3cc(CCCCCN)nn3)CC2)n1	?	.	-6.5%	-11.2%[2.33 µM]	79.4µM*	?
CCCn1c(Nc2nc3ccccc3n2C)nc2ccccc21	34.2%	0.0%	0.4%	-0.6%	56.2µM*	8.91µM*
O=C1C=C(c2c(O)ccc3ccccc23)c2ccccc2C1=O	25.1µM*	44.7µM*	7.52µM*	.	39.8µM*	.
O=C(CCC(=O)N1Cc2ccccc2Oc2ncccc21)Nc1ccc(Cl)cc1	8.3%	-24.3%	.	-15.5%[59 µM]	-8.1%	-2.7%[57.1 µM]
COc1ccc(CCN(C)C(=O)CN2C(=O)c3ccccc3S2(=O)=O)cc1OC	?	34.8%	?	?	79.4µM*	-1.5%
CCN(CC)CCNCC1C(=O)O[C@@H]2C[C@@]3(C)CCC[C@H](C)C3=C[C@H]12 (some centres not stated)	21.8%	0.0%	-8.3%	3.0%[12.7 µM]	-9.4%	-12.3%
CCN(CC)S(=O)(=O)c1ccc(N2CCCC2)c(NS(=O)(=O)c2ccccc2)c1	32.9%	?	-11.8%	3.2%[59 µM]	-24.8%	9.7%
Cc1cc(CNC(=O)c2ccc(C)c([N+](=O)[O-])c2)c2ccccc2n1	21.7%	-8.7%	-11.3%	35.5µM*	-8.2%	-34.9%
O=C(c1cccc(-n2cccc2)c1)N1CCN(S(=O)(=O)c2c(F)cccc2F)CC1	?	24.2%	-13.3%	67.1%	35.5µM*	2.3%
COc1ccc(F)cc1-c1cc(C(=O)Nc2ccc(C)c(NS(C)(=O)=O)c2)[nH]n1	.	-55.7%	0.0%	.	.	.
COc1cc(CNn2c(C)n[nH]c2=S)cc(Cl)c1OCc1ccc(F)cc1	15.2%	?	-6.6%	?	-21.5%	?
Cc1ccc2nc(C)c(C(=O)N3CCN(S(=O)(=O)c4cc(F)ccc4F)CC3)cc2c1	.	-6.8%	.	.	.	.
Nc1ccc(N2CCCCC2)c(Cl)c1	-32.5%	-12.3%	-15.2%	44.7µM*	-34.0%	-26.1%
CCc1nnc(NC(=O)CCS(=O)(=O)c2ccc(C)cc2)s1	9.3%	-0.7%	-5.3%	1.5%	-4.8%	-3.7%
NCCCNC(=O)c1ccc(/C=N/O)nc1	1.4%	0.0%	-9.2%	2.82µM*	8.91µM*	22.4µM*
Cc1cc(NC(=O)CSc2ccc3nnc(-c4ccc(Cl)cc4)n3n2)no1	23.1%	?	?	22.4µM*	-4.3%	-4.1%
Cc1oc(C(=O)O)cc1CSCc1cc(C(=O)O)c(C)o1	11.3%	?	?	14.1µM*	89.1µM*	-5.9%
COc1ccc(N2CCN(C(=O)C(=O)c3cn(CC(=O)N4CCOCC4)c4ccccc34)CC2)cc1	8.1%	5.3%	-5.2%	.	-26.2%	-16.6%
Cc1ccsc1/C=N/N1CCN(c2ccccn2)CC1	-34.7%	2.5%	-15.9%	50.1µM*	63.1µM*	39.8µM*
